The source of these data is ChEMBL document CHEMBL3988442, “University of Dundee, Small-Polar-MMV Screening Library” (2021).

The campaign covered roughly 38,000 compounds. About 1,200 (3.2%) showed an effect of 50% or more. The median lay at about -58%. The list comes from a sample in which strong results are over-represented; it also holds similar structures and randomly drawn compounds.

For the assay, the system named is Plasmodium falciparum. The assay can be described thus: Calibr Malaria Delayed Death Assay SOP. It is filed as functional, organism-based. The conditions noted are these: concentration 4.99e-06 (unit not given; other assays of the set use mol/L). Also noted: scale not given: in the data most compounds retested in dose-response had high values.
On to `O=C(CO)N1CCC2(CC1)CC(=O)N(Cc1cc(F)cc(F)c1)C2`, for which the “Percent Effect” value is reported as -76.75%.
Next, `COc1ccccc1N1CCC(NCc2c(C)noc2C)C1` (stereo not drawn): 24.81%.
Regarding `c1cnn(CC2CN(Cc3nc(-c4ccoc4)no3)CCO2)c1` (stereo not drawn), the “Percent Effect” value is -25.36%.
Next, `CC(C)CNC(=O)c1cccc(Oc2ccc3nncn3n2)c1`: -53.64%; `CC(c1ccc(F)c(F)c1)N1CCN(Cc2nccn2C)CC1` (stereo not drawn): -18.79%.
As for `CCN1CCC2(CC1)CC(NCc1ccncc1)c1ccccc1O2.O=C(O)C(F)(F)F.O=C(O)C(F)(F)F.O=C(O)C(F)(F)F` (stereo not drawn), the “Percent Effect” value is on record as 77.69%.
In the case of `CN(C)C(C)(C)CNCc1cn(C)nc1-c1cccnc1.Cl`, the “Percent Effect” value was -6.426%.
As to `C1CCN(CCOC2CCNCC2)CC1`, the “Percent Effect” value is on record as -37.31%.
Consider `N#Cc1ccc(NCC(O)c2ccco2)c(C(F)(F)F)c1` (stereo not drawn), for which the “Percent Effect” value is reported as -33.98%.
As to `CCC(C)NC(=O)Cn1ncc2c1c(C)nn2CC` (stereo not drawn), the “Percent Effect” value is reported as -14.73%.
`CCOc1cccc(CNc2ccccc2OC)c1O`: the “Percent Effect” value was -50.26%.
Consider `O=C(O)C(F)(F)F.c1cnc(N2CCOC3(CCN(CC4CCOC4)CC3)C2)nc1` (stereo not drawn), for which the “Percent Effect” value is -16.11%.
With `COc1c(CNC2CCOc3ccccc32)c(C(C)C)nn1C` (stereo not drawn), the “Percent Effect” value is listed as -23.6%.
`O=C1NCCCCC1NCc1csc(-c2ccsc2)n1` (stereo not drawn): the “Percent Effect” value is -129.5%.
As to `Cc1nc(C2CCNCC2)cc(N(C)CCc2cn[nH]c2)n1`, the “Percent Effect” value is on record as -114.3%.
For `CN(Cc1ccccc1)c1ncccc1CNC1CCCC1`, the “Percent Effect” value was 65.38%.
Turning to `O=C(COc1cccc2c1CCC2=O)NCc1ccccc1Cl`, the “Percent Effect” value was -71.52%.
Take `CC(C)NC(=O)N1CCN(C(=O)NC(C)C)CC2(CNC(=O)C2)C1`: the “Percent Effect” value was -54.94%.
Consider `CCn1ccnc1CN1CCCC1C(=O)Nc1nccs1` (stereo not drawn), for which the “Percent Effect” value worked out at 84.6%.
Take `CCc1cnc(N)nc1NCCCn1cc(Cl)cn1`: the “Percent Effect” value was found to be 84.03%.
Next, `Cc1cccc(CN2C(=O)C[C@H]3[C@@H]2CCN3Cc2ccccn2)n1.O=C(O)C(F)(F)F.O=C(O)C(F)(F)F.O=C(O)C(F)(F)F`: -25.52%.
With `O=C(O)C(F)(F)F.O=C(O)C(F)(F)F.c1cnc(N2CC3(CCN(Cc4ccncc4)C3)C2)nc1`, the “Percent Effect” value is given as -113.7%.
As to `CCc1ccc(S(=O)(=O)N2CCCC(c3ncc[nH]3)C2)s1` (stereo not drawn), the “Percent Effect” value is 13.27%.
As for `C[C@]1(O)CN(Cc2cccc(C(=O)O)c2)CC[C@@H]1Oc1cccc(F)c1`, the “Percent Effect” value was -94.06%.
`COc1ccc(-c2cnc(NC(C)=O)[nH]2)cc1`: the “Percent Effect” value is recorded as -138%.
Regarding `CC(=O)c1cnc(N(C)Cc2cc(C)cc(C)n2)nc1C`, the “Percent Effect” value was 10.35%.
For the compound `c1ccc(C2(CNCc3cnc(N4CCOCC4)nc3)CC2)cc1`, the “Percent Effect” value is given as -24.34%.
As for `Cc1cc(NC(=O)CCN2CCCCC2Cn2cccn2)no1` (stereo not drawn), the “Percent Effect” value was -23.88%.
As for `Cc1ccc(CNCc2c[nH]nc2C(C)(C)C)c(OC2CCOC2)c1` (stereo not drawn), the figure is 54.5%.
Consider `CC(C)CN1CCCC2(CCN(c3ccc(C#N)cn3)C2)C1.O=C(O)C(F)(F)F` (stereo not drawn), for which the “Percent Effect” value is 4.981%.
As for `O=C(O)c1nc(SCc2ccc(F)cc2)ncc1Br`, the “Percent Effect” value is -159.2%.
With `Cn1c(=O)oc2cc(S(=O)(=O)N3CCC(c4ccccc4)C3)c(Cl)cc21` (stereo not drawn), the “Percent Effect” value is reported as -8.531%.
For `FC(F)(F)c1cccc(C2(CNCc3ccncc3)CCOCC2)c1`, the “Percent Effect” value is recorded as 48.98%.
As for `CCC(CNC(=O)c1ccccn1)N1CCc2ccccc2C1` (stereo not drawn), the figure is 22.7%.
Take `CCC1CN(C(=O)c2ccc(O)c(C)c2)CCN1C(C)C` (stereo not drawn): the “Percent Effect” value is recorded as -125.9%.
With `CC(=O)NC1CCN(c2c(C#N)cnc3c(C)cc(F)cc23)CC1`, the “Percent Effect” value amounted to 7.696%.
As for `CCC1=NN2C(=N)/C(=C\c3cccn3-c3ccc(Cl)cc3)C(=O)N=C2S1`, the figure is 17.01%; as for `O=C(CCc1nnc2ccccn2c1=O)NCc1ccco1`, -46.43%.
Regarding `COCC(=O)N1C[C@H](N(C)Cc2cncnc2)[C@H]2OCCC[C@H]21`, the “Percent Effect” value is given as -24%.
For the compound `CSCC(=O)N1CCc2nc(C)nc(NCc3ccccc3)c2CC1`, the “Percent Effect” value is -13.73%.
As for `CN1CCC(N(Cc2ccncc2)Cc2nc3c(s2)CCCC3)CC1`, the “Percent Effect” value is given as 7.357%.
With `O=C(Nc1cn[nH]c1)N1CCCCCC1c1ccncc1` (stereo not drawn), the “Percent Effect” value is -103.8%.
Regarding `O=C(C1CCCO1)N1CCC2(CC1)COCCN(Cc1cccnc1)C2.O=C(O)C(F)(F)F.O=C(O)C(F)(F)F` (stereo not drawn), the “Percent Effect” value is listed as -101.1%.
Next, `CC(C)N(CCCNC(=O)C1CCOCC1)S(C)(=O)=O`: -53.5%; `CC(Cn1cccn1)NC(=O)N1CCN(Cc2cccnc2)CC1` (stereo not drawn): -145.3%; `Cc1ccccc1CCC1CCCN(Cc2nnc(-c3ccco3)o2)C1` (stereo not drawn): -11.7%.
As to `COCC1c2c(cnn2CC2CC2)CCN1Cc1cc(C)on1.O=C(O)C(F)(F)F.O=C(O)C(F)(F)F` (stereo not drawn), the “Percent Effect” value is -52.73%.
Take `CNC(=O)c1cnc2c(C)csc2c1`: the “Percent Effect” value is -145.8%.
As for `Cl.Cl.O[C@@H]1C[C@@](CNCc2cccc(Cl)c2)(COc2cccnc2)C[C@@H]1O`, the figure is 34.26%; as for `CN1CCN(C[C@H]2OC[C@@H]3CCN(Cc4ccsc4)C[C@@H]32)CC1`, 77.67%; as for `CN(Cc1ccco1)[C@@H]1CN(Cc2ccccn2)C[C@@H]2CCCO[C@@H]21.O=C(O)C(F)(F)F.O=C(O)C(F)(F)F.O=C(O)C(F)(F)F`, 29.58%.
As to `CN1CCC2(CC1)CN(C(=O)c1ccncc1)Cc1ccccc12`, the “Percent Effect” value was -65.66%.
Next, `Cc1ccc2c(c1)C1(CCNCC1)CC2OCC1CC1` (stereo not drawn): 44.42%; `CN1CCN(S(=O)(=O)c2cccnc2)c2cnccc21`: -116.1%; `COc1cccc(CNCc2ccc(F)cc2Cl)c1O`: 78.71%.
`COc1cc(Cl)c(CN2CCC(C(N)=O)C2)cc1Cl` (stereo not drawn): the “Percent Effect” value is recorded as 3.59%.
Next, `CC(CO)(NC(=O)NCCc1ccc(Br)s1)C1CC1` (stereo not drawn): -76.18%.
Consider `COc1ccc(CNCC2CN(C3CC3)CCO2)cc1F` (stereo not drawn), for which the “Percent Effect” value worked out at -41.72%.
Next, `Cc1nccn1CCC1CCCCN1C(=O)c1ccc2[nH]nnc2c1` (stereo not drawn): -19.01%.
Turning to `CNC(=O)CN1CCC(CN(C)Cc2ccccc2N(C)C)CC1`, the “Percent Effect” value is listed as -85.31%.
With `Cn1cc(C2=CCN(CCCC(=O)Nc3ccc(C#N)cc3)CC2)cn1`, the “Percent Effect” value was -71.5%.
As for `O=C(O)C(F)(F)F.O=C(c1cnccn1)N1C[C@@H](OCc2ccncc2)[C@@H]2OCCC[C@@H]21`, the figure is -88.13%; as for `O=C(Cc1ccccc1)N1CCC2(CC1)COCCN2CC1CC1.O=C(O)C(F)(F)F`, -81.37%; as for `CC(C)CC(=O)NCCCn1cncn1`, -49.15%.
`Cc1cc(C)nc(CN(C)c2nc(C3CCCC3)nc3c2cnn3C)c1`: the “Percent Effect” value is given as -50.46%.
On to `CN(Cc1cccnc1)CC1CC12CCN(Cc1nccs1)CC2` (stereo not drawn), for which the “Percent Effect” value was -24.57%.
Next, `CC(C)(C)OC(=O)N1CCCc2ccc(NCc3ncc[nH]3)cc21`: 26.46%.
Next, `Cc1ccc(-c2nc(CN3CCCC(Cn4cncn4)C3)co2)cc1` (stereo not drawn): -95.97%; `CC(C)(C)n1ncc2c1NC(=O)CC2c1c(F)cccc1F` (stereo not drawn): -175.8%.
As to `CC(=O)N1CCCN(S(=O)(=O)c2cc3ccccc3o2)CC1`, the “Percent Effect” value is on record as -136.3%.
As for `CCS(=O)(=O)N1CCc2cc(C(=O)N(C)C)c(NCC3CC3)nc2CC1`, the figure is -99.83%; as for `CCC(CNC(=O)c1cc(OC)ccc1Br)N1CCc2ccccc2C1` (stereo not drawn), 0.2059%.
On to `NCC(c1ccccc1)N1CCc2sccc2C1` (stereo not drawn), for which the “Percent Effect” value is on record as 56.94%.
`Fc1ccc(CN2CCO[C@H]3[C@H](OCC4CCCC4)CC[C@@H]32)cc1.O=C(O)C(F)(F)F`: the “Percent Effect” value is recorded as -74.43%.
In the case of `COc1cc(C)c(-c2ccc(F)c3c2OC(CN)C3)cc1C` (stereo not drawn), the “Percent Effect” value stood at 83.54%.
With `CS(=O)(=O)NC[C@]12COC[C@H]1CN(CC1CCC1)C2.O=C(O)C(F)(F)F`, the “Percent Effect” value is reported as -46.78%.
On to `Cn1nc(CN2CCCCC(N)C2)c2c(Cl)cccc21` (stereo not drawn), for which the “Percent Effect” value came to 65.71%.
`CC(C)[C@H]1CN(c2ccnc(N)n2)C[C@@H]1NC(=O)C1(C#N)CCOCC1`: the “Percent Effect” value is given as -66.36%.
With `COc1cccc(CNC(=O)c2cc(C)nc(N3CCCC3)n2)c1`, the “Percent Effect” value is listed as -64.99%.
Take `CC(C)OC(=O)N1CCC(c2nnc(Cn3ccnc3)n2C)CC1`: the “Percent Effect” value was -243.5%.
On to `O=C(O)C(F)(F)F.O=C(c1cccnc1)N1CCC2(CC1)CC(Oc1ccccc1)CO2` (stereo not drawn), for which the “Percent Effect” value is reported as -74.94%.
Next, `CCc1ccc2nc(-c3cnn(C)c3)cc(C(=O)N3CCOCC3)c2c1`: -101.2%; `CCS(=O)(=O)NCc1cccnc1N1CCCC(O)C1` (stereo not drawn): -44.06%.
With `Cc1cnn(CC(=O)N(CC2CN(C)CCO2)c2nccs2)c1` (stereo not drawn), the “Percent Effect” value is -66.52%.
Take `Cc1ccc(S(=O)(=O)Nc2ccc(-n3ccnc3C)nc2)cc1N(C)C`: the “Percent Effect” value was -25.67%.
In the case of `CC(=O)N(C)c1nc(Cn2nnnc2C(C)C)cs1`, the “Percent Effect” value is recorded as -150.3%.
For `Cc1ccc(CN2CCc3onc(COc4cccnc4)c3C2)s1.O=C(O)C(F)(F)F.O=C(O)C(F)(F)F`, the “Percent Effect” value turned out to be 3.567%.
Next, `COc1ccc(-c2ncccc2C(=O)N2C[C@H]3CC[C@@H]2C3)cn1`: -112.3%; `N#Cc1cnc(NCCCN2C(=O)COc3ccccc32)c(Cl)c1`: -83.56%; `N#Cc1ccc(NCCCN2C(=O)COc3ccccc32)nc1`: -38.04%.
Consider `N#Cc1c(Cl)nsc1NCCCN1C(=O)COc2ccccc21`, for which the “Percent Effect” value amounted to 55.67%.
`CC(C)n1cc(N2CC(C(=O)N3CCc4ccccc4C3)CC2=O)cn1` (stereo not drawn): the “Percent Effect” value is reported as -62.91%.
For `O=C(O)C(F)(F)F.O=C(c1ccc(O)cc1)N1C[C@@H]2OCCN(c3ncccn3)[C@@H]2C1`, the “Percent Effect” value is 6.308%.
